What all share (assay type): functional
The test system of experiment [1] is Plasmodium falciparum. Nature of the experiment: GSK_TCMDC: Inhibition of Plasmodium falciparum 3D7 in whole red blood cells, using parasite LDH activity as an index of growth. Test compounds present at 2uM.
Experiment [2] deals with Plasmodium falciparum. Put plainly: GSK_TCMDC: Inhibition of Plasmodium falciparum Dd2 in whole red blood cells, using parasite LDH activity as an index of growth. Test compounds present at 2uM.
A further experiment deals with HepG2. Nature of the experiment: GSK_TCMDC: Percent inhibition of human HepG2 cell line. Test compounds present at 10uM.

As usually defined, the Inhibition is the relative decrease from the control value, in per cent. Read a low Inhibition as a response near the control. In the case of `Cc1cccc2nc(-c3cccc(-c4cccc(NC(=O)c5cn(C)c(=O)n5C)c4)c3)[nH]c12`, the results for the Inhibition in the experiment on Plasmodium falciparum [1], in the experiment on Plasmodium falciparum [2] and with HepG2 were 99%, 80% and 5%, respectively.
As for `COc1cccc2c(NCc3ccccc3)nc(NCCCN3CCCCC3C)nc12` (stereo not drawn), the Inhibition in the experiment on Plasmodium falciparum [1] was determined as 90%; with Plasmodium falciparum [2], 2%; in the experiment on HepG2, 20%.
The matching figures for `Br.CCC(C)Oc1ccc(CCCON2C(N)=NC(N)=NC2(C)C)cc1` (stereo not drawn): 92%, 95% and 65%.
The matching figures for `CN(CCCN)CCCNc1ccnc2cc(Cl)ccc12`: 100%, 0% and 1%.
The matching figures for `O=[N+]([O-])c1cccc(Nc2nccc(-c3cnn4ncccc34)n2)c1`: 87%, 74% and 33%.
With `O=C(N[C@@H](CC1CCCCC1)C(=O)NC1CC1)c1ccc(O)c(-c2cccc(C(F)(F)F)c2)c1`, the Inhibition in the experiment on Plasmodium falciparum [1] is given as 99%; in the experiment on Plasmodium falciparum [2] it was 47%; with HepG2 it was 0%.
As for `CCOC(=O)c1ccc(NCc2ccccn2)cc1`, the results for the Inhibition with Plasmodium falciparum [1], in the experiment with Plasmodium falciparum [2] and with HepG2 were 99%, 0% and 0%, respectively.
Take `O=C(Nc1cccc(-c2cccc(-c3nc4cc(C(F)(F)F)ccc4[nH]3)c2)c1)c1csnn1`: the Inhibition in the experiment on Plasmodium falciparum [1] was found to be 99%; in the experiment with Plasmodium falciparum [2], 37%; in the experiment with HepG2 it was 45%.
The matching figures for `CCn1c(-c2nonc2N)nc2c(-c3cc4ccccc4s3)ncc(C(=O)N3CCC(N)C3)c21.O=C(O)C(F)(F)F` (stereo not drawn): 98%, 66% and 99%.
Consider `COc1ccc(Nc2cc(C)c3cc(NC(=O)c4ccncc4)ccc3n2)cc1`, for which the Inhibition in the experiment with Plasmodium falciparum [1] is reported as 98%; in the experiment with Plasmodium falciparum [2], 26%; in the experiment with HepG2 it was 0%.
Regarding `O=C(NCCSCc1c(F)cccc1Cl)c1cnc2c(c1)nc(-c1c[nH]c(-c3ccccc3)n1)n2CCc1c[nH]cn1`, the Inhibition with Plasmodium falciparum [1] stood at 93%; in the experiment on Plasmodium falciparum [2], 45%; with HepG2, 10%.
The corresponding values for `CC(C)c1ccc(Nc2nc(NCCc3c[nH]cn3)nc(NCc3ccccc3)n2)cc1` are 98%, 2% and 1%.
With `Br.CCCOC(=O)c1ccc(OCCCON2C(=N)N=C(N)NC2(C)C)cc1`, the Inhibition amounted to 95% in the experiment on Plasmodium falciparum [1], 97% with Plasmodium falciparum [2] and 61% in the experiment on HepG2.
The matching figures for `Fc1ccc2[nH]c3c(NCCCN4CCOCC4)ncnc3c2c1`: 98%, 2% and 14%.
The matching figures for `Cn1nc2ccc3ccccc3c2nc1=N.I`: 91%, 85% and 100%.
The matching figures for `O=C(O)C(F)(F)F.OCCC1CCN(Cc2ccc(-c3ccc(-c4nc5ccccc5[nH]4)cc3)cc2)CC1`: 99%, 98% and 35%.
As for `CC(CN1CCN(C)CC1)C(=O)Nc1cccc(-c2cccc(-c3nc4cc(F)ccc4[nH]3)c2)c1` (stereo not drawn), the Inhibition in the experiment with Plasmodium falciparum [1] worked out at 100%; in the experiment with Plasmodium falciparum [2], 78%; in the experiment on HepG2, 23%.
Take `CCOC(=O)CCCCCNC[C@H](O)c1ccccc1.Cl`: the Inhibition was found to be 98% in the experiment with Plasmodium falciparum [1], 0% in the experiment with Plasmodium falciparum [2] and 2% in the experiment with HepG2.
The matching figures for `COc1ccc(-c2ccnc(-c3cccc(-c4ccccn4)n3)c2)cc1`: 97%, 84% and 44%.
Take `Cc1ccc(Cl)cc1NC(=O)c1c(-c2ccccc2Cl)noc1C`: the values for the Inhibition with Plasmodium falciparum [1], in the experiment with Plasmodium falciparum [2] and with HepG2 were 88%, 37% and 9%, respectively.
Take `C=CCNC(=O)CCCNC(=N)N.Cl`: the figures for the Inhibition with Plasmodium falciparum [1], in the experiment with Plasmodium falciparum [2] and in the experiment on HepG2 were 98%, 12% and 0%, respectively.
On to `O=C(Nc1ccc(C(F)(F)F)cc1)c1cccc(S(=O)(=O)NC2CCN(CC3CCCCC3)CC2)c1.O=C(O)C(F)(F)F`, for which the figures for the Inhibition in the experiment on Plasmodium falciparum [1], in the experiment with Plasmodium falciparum [2] and with HepG2 were 99%, 12% and 18%, respectively.
For `CN1CCN(c2ccnc3ccc(NC(=O)Nc4ccccc4Br)cc23)CC1.Cl`, the Inhibition with Plasmodium falciparum [1] stood at 100%; in the experiment on Plasmodium falciparum [2] it was 95%; with HepG2, 4%.
The matching figures for `CC(C)CCNc1nc(NCCc2ccccc2)c2cc(O)ccc2n1`: 100%, 97% and 6%.
For `CCOC(=O)c1ccc(-c2c(C(F)(F)F)noc2-c2cc(CC)c(OC)cc2O)o1`, the Inhibition in the experiment with Plasmodium falciparum [1] came to 100%; in the experiment on Plasmodium falciparum [2], 95%; in the experiment with HepG2, 0%.
For `CCC(C(=O)Nc1cc(=O)[nH]c2nc(-c3ccco3)nn12)c1ccccc1` (stereo not drawn), the Inhibition with Plasmodium falciparum [1] is given as 87%; in the experiment on Plasmodium falciparum [2] it was 68%; in the experiment on HepG2, 2%.
The matching figures for `c1ccc2[nH]c(Nc3ccc(Nc4nc5ccccc5[nH]4)cc3)nc2c1`: 98%, 27% and 0%.
The corresponding values for `COc1ccc2c(=O)c(-c3ccc(OC(F)(F)F)cc3)c(C)[nH]c2c1` are 97%, 96% and 0%.
`O=C(c1cc(C(=O)Nc2ccc(F)cc2)c(=O)n(-c2ccc(F)cc2)c1)c1cc(Cl)ccc1O`: the Inhibition in the experiment with Plasmodium falciparum [1] is 100%; in the experiment with Plasmodium falciparum [2], 98%; in the experiment with HepG2, 13%.
The matching figures for `COc1ccc(Nc2ncc3c(-c4cccc(NC(=O)c5ccc(N)cc5)c4)c[nH]c3n2)cc1OC`: 84%, 31% and 83%.
The matching figures for `Cl.Cn1ccc(-c2cccc(Nc3ccnc4cc(-c5nccs5)ccc34)c2)n1`: 100%, 94% and 39%.

(Values after ChEMBL document CHEMBL1157539, “Thousands of chemical starting points for antimalarial lead identification” (Nature, 2010).)
